Bioassay records from PubChem.
Only some compounds are listed: those with a hit (about 3.4% of all), similar ones and a draw of the others.
FBW7 activator: human FBW7 E3 ligase activation, primary screen; AlphaScreen FBW7–phospho-cyclin E peptide binding, activator screen; Q969H0; normalized activity (activation), % at 26.1 µM; actives 0.13% (n = 650,000); in the data active = normalized activity above about 1.9%;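 note: purified mutant Fbw7 with reduced substrate affinity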
GPR151 activ: human GPR151 activation | Q8TDV0 | PathHunter beta-arrestin GPR151 cells, luminescence | activation, % at 11.2 µM | actives 1% (n = 650,000) | AID 1508602; in the data active = activation above about 4.9%;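 note: 0% = median of compound wells and 100% = cells with positive control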
Target sequence (Q8TDV0 whole entry, looked up): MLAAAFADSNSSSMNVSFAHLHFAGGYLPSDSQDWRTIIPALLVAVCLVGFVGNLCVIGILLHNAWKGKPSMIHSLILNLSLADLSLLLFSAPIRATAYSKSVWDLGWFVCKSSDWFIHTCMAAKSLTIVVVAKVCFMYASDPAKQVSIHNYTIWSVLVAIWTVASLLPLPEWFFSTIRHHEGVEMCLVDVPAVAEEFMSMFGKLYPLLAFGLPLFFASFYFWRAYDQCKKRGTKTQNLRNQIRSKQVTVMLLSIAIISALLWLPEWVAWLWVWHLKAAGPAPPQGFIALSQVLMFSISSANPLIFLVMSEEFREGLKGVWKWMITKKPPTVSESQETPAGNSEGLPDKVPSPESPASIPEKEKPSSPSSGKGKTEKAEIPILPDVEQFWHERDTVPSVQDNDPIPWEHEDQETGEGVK
MITF primary: inhibitors of human MITF. AlphaScreen MITF homodimerization, bead proximity signal. actives 0.91% (n = 650,000). inhibition, % at 2.6 µM. AID 1259374. O75030; in the data active = inhibition above about 50%;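 note: 0% = vehicle wells with protein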
TEAD-YAP inh: TEAD-YAP interaction inhibition | HEK-TIYL cells, TEAD-Gal4/YAP UAS-luciferase luminescence | inhibition, % at 9.12 µM | actives 1.4% (n = 640,000); in the data active = inhibition above about 32%;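 note: 0% = median of test compound wells and 100% = reference inhibitor wells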
* = called active by the depositor.

SMILES | FBW7 activator | GPR151 activ | MITF primary | TEAD-YAP inh
CCC1(C)Cc2c(sc3nc(SC)n(C)c(=O)c23)CO1 (stereo not drawn) | 1 | 0 | -4 | 4
CCCc1ccc(-c2ccc(F)c(N3C(=O)c4cccc(F)c4C3=O)c2)nc1 | 0 | -8 | 0 | 62*
CC(C)(c1ccccc1)c1ccc(OCC(=O)NC2CCCC2)cc1 | 1.9* | 0 | 12 | -4
CC1=NN(c2cccc(C(=O)O)c2)C(=O)/C1=C\c1ccco1 | -1 | -1 | 65* | -10
CN1CCN(c2ccc(-c3ccc4c(-c5cccc(O)c5)[nH]nc4n3)cn2)CC1 | 0 | 0 | -5 | 96*
NC(=O)COC(=O)/C=C/c1cn(Cc2ccccc2)nc1-c1cccs1 | 0 | -1 | -5 | -2
Cc1ccc(Cl)c(NC(=O)C2CCN(c3nc(C)cc(C)n3)CC2)c1 | 0 | 2 | 6 | -6
Cc1onc(-c2ccccc2)c1C(=O)Nc1ncc([N+](=O)[O-])s1 | 0 | 1 | -2 | 38*
CSc1ccc(/C=C2N=C(/C=C/c3ccccc3)OC/2=O)cc1 | 0 | 0 | 13 | 12
CCc1cc2cc3c(cc2nc1SCC(=O)NC(C)(C)C)OCCO3 | 0 | -1 | 10 | 47*
CCOc1ccc(CCNC(=O)CN(C)c2nnc(N3CCCC3=O)s2)cc1OCC | 0 | 2 | 4 | 2
CCN1C(=O)NC(c2cc(C)ccc2C)C(C(=O)OC)=C1C (stereo not drawn) | 0 | 0 | 11 | 5
CCOc1ccc(NC(=O)c2cccc(OC)c2)c([N+](=O)[O-])c1 | 0 | -3 | 22 | 32*
CCCCN(C(=S)Nc1cc(Cl)ccc1OC)C1CCN(C(C)=O)CC1 | 0 | 1 | 3 | 10
CCOc1ccccc1NC(=O)c1cccs1 | 0 | 0 | -8 | -6
c1cncc(CNc2nc(Nc3ccc(N4CCOCC4)cc3)nc3c2ncn3-c2ccsc2)c1 | 0 | 2 | 2 | 57*
COc1ccc(N2CCN(C(=O)c3ccc(C)o3)CC2)cc1 | 1 | -1 | 1 | 14
COc1cccc(-c2cnn3c(N4CCCCC4CCO)ccnc23)c1 (stereo not drawn) | 0 | 1 | -4 | 14
Cc1ncc(CO)c2cc(C(=O)Nc3ccccc3)c(=O)oc12 | 0 | 2 | 11 | -9
COc1cccc(Cn2c(-c3nonc3N)nc3ccccc32)c1 | 0 | 0 | 10 | 38*
O=S(=O)(c1ccc(NC(=S)N/N=C/c2ccc(O)c(O)c2)cc1)N1CCOCC1 | 0 | 0 | -15 | 10
COc1cc(C(=O)NCc2c(-c3ccccc3)nc3n2CCS3)cc(OC)c1OC | 0 | -1 | -3 | -5
CCOC(=O)c1ccc(NC(=O)C(C)N(c2ccccc2)S(C)(=O)=O)cc1 (stereo not drawn) | 0 | 1 | -3 | -8
COc1ccc(OC)c(C2C(C#N)=C(N)Oc3c2c(=O)[nH]c2ccccc32)c1 (stereo not drawn) | 0 | 0 | 1 | -5
CCC(=O)Nc1c2c(nc3c1CCC3)CCCC2 | 0 | -1 | 8 | -3
SMILES | FBW7 activator | GPR151 activ | MITF primary | TEAD-YAP inh
Cc1ncc(CO)c(/C=N/NC(=O)c2ccccc2O)c1O | -2 | 3 | 49 | -3
NCCCC[C@@H]1NC(=O)[C@H]2CN(C(=O)NCc3ccccc3)CCN2C1=O | 0 | 0 | -12 | -1
Cc1cc(NS(=O)(=O)c2cccc3nsnc23)ccc1N1C(=O)c2ccc(Cl)cc2C1=O | 0 | 0 | -7 | 2
Cc1cc(OCCCN2CCOCC2)ccc1C(C)C | 0 | -1 | 18 | -17
COc1cccc(Nc2c(-c3ccc(C)c(C)c3)c(=O)c2=O)c1 | 0 | 1 | -4 | 49*
O=C1CCCN1CCCNc1nc2ncnc(Nc3ccc(N4CCOCC4)cc3)c2[nH]1 | 0 | -2 | 17 | 38*
CCc1nn(CC(=O)C(C)(C)C)c(=O)c2cc3ccsc3n12 | 17* | -1 | -4 | 2
N#CC(C#N)C(C#N)(C#N)C1CCCC1=O (stereo not drawn) | -1 | -1 | 78* | 7
CN(C)CCN(C)c1nc([C@H](N)Cc2cccc(F)c2)nc2ccc(-c3cn[nH]c3)cc12 | 2.7* | 0 | 30 | -1
CCCCOc1ccc(CO)cc1OC | 2.1* | 1 | 1 | -5
CC(=O)N(/C=C1\Sc2ccccc2C1=O)c1ccc(C)c(C)c1 | 0 | -3 | 4 | 86*
C=CCNC(=O)CCc1nc(-c2ccc(C(C)(C)C)cc2)no1 | 0 | -1 | 5 | 35*
CN1C(=O)c2ccc(NC(=O)c3ccccc3Br)cc2C1=O | 2.0* | -1 | 2 | -5
CCOc1ccccc1N1CCN(C(=O)c2cc(OC)c(OC)c(OC)c2)CC1 | 0 | 1 | -4 | 64*
CCOC(=O)C1=C(CN2CCC(C(N)=O)CC2)NC(=O)NC1c1cccs1 (stereo not drawn) | 2.6* | -1 | -9 | -1
CCOC(=O)c1c(NC(=O)Cn2nc(C)c([N+](=O)[O-])c2C)sc2c1CCC2 | 0 | 1 | -3 | 6
COc1ccc(C2C(C(=O)OC(C)C)=C(C)NC3=C2C(=O)CC(c2ccccc2)C3)cc1OC (stereo not drawn) | 2 | -1 | 6 | 1
Cn1c(Nc2nc(NCc3nc4ccccc4[nH]3)c3ncn(-c4ccsc4)c3n2)nc2ccccc21 | 0 | 0 | 12 | 22
Cn1c(=O)cc(OCCCC(=O)N2CCN(c3ccc(F)cc3)CC2)c2ccccc21 | 0 | -2 | 8 | 4
COc1cc(C(=O)/C=C/Nc2cccc(O)c2)cc(OC)c1OC | 0 | 0 | 13 | 38*
COc1ccc(C2CC(=O)C3=C(C2)NC(C)=C(C(=O)OC2CCCC2)C3c2ccccc2OC)cc1OC (stereo not drawn) | 0 | 0 | 6 | 4
COCCN=c1scc(-c2ccccc2)n1/N=C1\CCc2ccccc21 | 0 | 2 | 13 | 72*
CC(C)(C)c1ccc(/C=N\NC(=O)c2ccccn2)cc1 | 0 | -3 | -15 | 35*
O=C(c1ccc2ccccc2c1)N1CCN(c2ccccn2)CC1 | 0 | 2 | -1 | -1
Cc1ccc(S(=O)(=O)NCCOC23CC4CC(CC(C4)C2)C3)cc1C | 0 | 1 | -15 | -11
SMILES | FBW7 activator | GPR151 activ | MITF primary | TEAD-YAP inh
CCOC(=O)c1c(C(=O)c2ccccc2)c2cc(OC)ccc2n1C | 0 | 1 | -3 | -5
CCCCCOc1ccc(/C=c2\sc3nc(-c4ccccc4OC(C)=O)nn3c2=O)cc1OC | 0 | 1 | -13 | 6
O=C(c1ccccc1[N+](=O)[O-])N1CCN(Cc2ccc3c(c2)OCO3)CC1 | 0 | 0 | -7 | 1
CCOc1ccc2[nH]c(=O)c(CN(CCOC)C(=O)Nc3ccc(F)cc3)cc2c1 | 0 | 1 | 1 | 37*
CC(=O)Nc1ccc(Nc2nc(Nc3ncccn3)nc3c2ncn3-c2ccsc2)cc1 | 0 | -2 | 1 | 50*
CC(C)C(=O)NC(c1ccc([N+](=O)[O-])cc1)c1ccc2cccnc2c1O (stereo not drawn) | -1 | -2 | 35 | 81*
O=C(Nc1cccc(-n2cnnn2)c1)C1CCCN(Cc2cc3ccccc3o2)C1 (stereo not drawn) | 0 | 0 | 3 | 41*
CCC1=NN2C(=N)/C(=C/c3cc(Br)c(OCCOc4ccccc4C)c(OC)c3)C(=O)N=C2S1 | 0 | 2 | 3 | -3
COc1cc(NS(=O)(=O)c2ccc3[nH]c4c(c3c2)CCCC4)cc(OC)c1OC | 0 | 1 | 6 | 55*
